M1 ag parental: nonselective activator or artifact in parental CHO-K1 cells | 360,000 compounds, 0.48% hits | activation, % at 3 µM | Fluo-8 calcium fluorescence; scaled to maximal ATP response, vehicle zero; in the data active = activation above about 15%;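 also: untransfected CHO-K1 host cells lacking M1 receptor as counterscreen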
CHO-K1 Ca antag: counter-screen for M1 antagonists: effect in parental CHO-K1 cells. ATP-induced calcium, Fluo-8 fluorescence. 360,000 compounds, 0.6% hits. inhibition, % at 3 µM;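 active = inhibition above a per-plate cutoff, the plate's mean sample inhibition plus 3 SD, cut at about 24% in these data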;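 also: 0% = DMSO plus EC80 ATP and 100% = DMSO alone without ATP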
M1 ag: human M1 muscarinic receptor agonism. AID 588814. CHO-K1 hM1, Fluo-8 calcium fluorescence, agonist mode; 0% DMSO, 100% acetylcholine EC100. activation, % at 3 µM. 360,000 compounds, 0.33% hits;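 active = activation above the run's mean compound activation plus 3 SD, cut at about 16% in these data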;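 also: peak over basal fluorescence ratio within a 140 s kinetic read after compound addition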
Target sequence (P11229 whole entry, looked up): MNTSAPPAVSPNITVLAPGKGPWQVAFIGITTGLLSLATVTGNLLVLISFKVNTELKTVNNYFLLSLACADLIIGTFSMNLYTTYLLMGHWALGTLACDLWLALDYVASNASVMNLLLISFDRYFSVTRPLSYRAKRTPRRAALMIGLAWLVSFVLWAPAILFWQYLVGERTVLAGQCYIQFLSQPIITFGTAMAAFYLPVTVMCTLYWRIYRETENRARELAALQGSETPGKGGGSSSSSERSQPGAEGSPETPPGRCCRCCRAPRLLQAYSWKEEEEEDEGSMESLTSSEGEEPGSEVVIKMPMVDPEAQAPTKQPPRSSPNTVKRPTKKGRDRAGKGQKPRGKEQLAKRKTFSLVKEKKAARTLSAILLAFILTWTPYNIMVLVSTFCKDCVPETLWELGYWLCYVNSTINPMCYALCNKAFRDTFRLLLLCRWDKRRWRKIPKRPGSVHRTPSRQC
CHRM1 antagonist: antagonists of human M1 muscarinic receptor; CHO-K1 hM1, Fluo-8 calcium fluorescence, ACh EC80 antagonist; inhibition, % at 3 µM; 360,000 compounds, 1.3% hits;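 active = percent inhibition above its own plate's cutoff, namely the mean of that plate's compound wells plus 3 SD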;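 also: peak over basal fluorescence ratio during 140 s after agonist addition; 0% = ACh EC80 plus DMSO and 100% = DMSO alone without agonist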
CHRM1 PAM: potentiates human M1 receptor response to acetylcholine; CHO-K1 hM1, Fluo-8 calcium fluorescence, ACh EC20; 0% = ACh EC20, 100% = maximal ACh; activation, % at 3 µM; 360,000 compounds, 0.088% hits; AID 588819; in the data active = activation above about 19%, passing the limit was not always enough
M1 PAM parental: M1 PAM counterscreen hit in parental CHO-K1 cells | 360,000 compounds, 0.02% hits | activation, % at 3 µM | AID 602247 | ATP EC20, Fluo-8 calcium fluorescence; 0% at ATP EC20, 100% at ATP max;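 active = activation above the run cutoff, the mean activation of all test compounds plus 3 SD, cut at about 40% in these data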;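 also: peak over basal fluorescence ratio in a 140 s read after ATP addition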
* hit, by the source's call. Hits are enriched below; roughly 2.4% of the tested compounds scored in any of these assays.

CCOC1=C2CN(S(=O)(=O)c3ccc(C)cc3)[C@@H](c3ccccc3)C[C@H]2[C@H]2C(=O)N(c3ccccc3)C(=O)[C@H]2C1 was read as M1 ag parental 3, CHO-K1 Ca antag 28*, M1 ag -4, CHRM1 antagonist 11, CHRM1 PAM -1 and M1 PAM parental 5.
Screening Cc1cc(OCC(=O)Nc2ccncc2)cc(C)c1Cl returned M1 ag parental 10, CHO-K1 Ca antag 16, M1 ag 2, CHRM1 antagonist 30*, CHRM1 PAM -13 and M1 PAM parental -8.
`Cc1ccc(C)c(NC(=O)Cc2coc3cc4c(cc23)CCC4)c1` gave M1 ag parental 0, CHO-K1 Ca antag -1, M1 ag -3, CHRM1 antagonist 8, CHRM1 PAM 28* and M1 PAM parental -1.
`CCN1CCN(S(=O)(=O)c2ccc(Cl)c(C(=O)N(C)Cc3ccc(F)cc3)c2)CC1` gave M1 ag parental 2, CHO-K1 Ca antag -5, M1 ag -4, CHRM1 antagonist -5, CHRM1 PAM 3 and M1 PAM parental -5.
Screening CC1CCCC(NC(=O)CSc2ncccn2)C1C (configuration not stated) returned M1 ag parental -1, CHO-K1 Ca antag 27*, M1 ag 0, CHRM1 antagonist -4, CHRM1 PAM 10 and M1 PAM parental -23.
O=C1C2CC=CCC2C(=O)N1c1ccc(NCCc2ccccc2)c([N+](=O)[O-])c1 (configuration not stated) was read as M1 ag parental 1, CHO-K1 Ca antag -11, M1 ag -4, CHRM1 antagonist -13, CHRM1 PAM 11 and M1 PAM parental 15.
Screening S=C(NCCc1ccccc1)Nc1ccc(Cl)cc1 returned M1 ag parental 9, CHO-K1 Ca antag 6, M1 ag -9, CHRM1 antagonist 13, CHRM1 PAM -10 and M1 PAM parental 10.
CCCCCOc1ccc(Br)cc1/C(C)=N/NC1=NCCN1 was read as M1 ag parental 1, CHO-K1 Ca antag -5, M1 ag -4, CHRM1 antagonist 6, CHRM1 PAM -16 and M1 PAM parental 20.
For COc1ccc(NS(=O)(=O)c2ccc(C(=O)N(C)Cc3ccc(C)o3)cc2)cc1 the results were M1 ag parental 13, CHO-K1 Ca antag -4, M1 ag 20*, CHRM1 antagonist -1, CHRM1 PAM 4 and M1 PAM parental 2.
`O=C(CSc1nc2c(c(=O)[nH]1)CCC2)Nc1ccccc1Cl` gave M1 ag parental 1, CHO-K1 Ca antag -14, M1 ag -2, CHRM1 antagonist -15, CHRM1 PAM 10 and M1 PAM parental 17.
For Cc1ccsc1C1C2=C(CCCC2=O)Nc2ncnn21 (configuration not stated) the results were M1 ag parental 0, CHO-K1 Ca antag 31*, M1 ag -1, CHRM1 antagonist 9, CHRM1 PAM -10 and M1 PAM parental -4.
For CC1CC(C)CN(CC(=O)N2CCCc3c2c(=O)oc2ccc(OCc4ccccc4)cc32)C1 (configuration not stated) the results were M1 ag parental 0, CHO-K1 Ca antag -8, M1 ag -6, CHRM1 antagonist 1, CHRM1 PAM -9 and M1 PAM parental 21.
For Cc1cc(Nc2cccc(Cl)c2)nc(-c2ccccc2O)n1 the results were M1 ag parental 6, CHO-K1 Ca antag 43*, M1 ag -5, CHRM1 antagonist -14, CHRM1 PAM 8 and M1 PAM parental 9.
`COc1cc(C2N(C)C(=O)c3ccccc3N2C)ccc1O` (configuration not stated) gave M1 ag parental 17*, CHO-K1 Ca antag 0, M1 ag -4, CHRM1 antagonist 5, CHRM1 PAM 0 and M1 PAM parental 6.
Cn1c(=O)c(-c2cccc(Cl)c2)c(O)c2ccccc21 was read as M1 ag parental 1, CHO-K1 Ca antag 3, M1 ag -1, CHRM1 antagonist -12, CHRM1 PAM 10 and M1 PAM parental -2.
O=C(CN1CCN(C(c2ccccc2)c2ccccc2)CC1)N1CCOCC1 was read as M1 ag parental 0, CHO-K1 Ca antag -28, M1 ag 5, CHRM1 antagonist 63*, CHRM1 PAM -25 and M1 PAM parental 0.
For COC(=O)[C@H](Cc1ccccc1)NC(=O)NCCC1=CCCCC1 the results were M1 ag parental 2, CHO-K1 Ca antag -15, M1 ag -11, CHRM1 antagonist 39*, CHRM1 PAM -29 and M1 PAM parental 11.
Screening Cc1cc(C(=O)NN=C2CCCCCCC2)c2ccccc2n1 returned M1 ag parental 0, CHO-K1 Ca antag 42*, M1 ag -4, CHRM1 antagonist -7, CHRM1 PAM 8 and M1 PAM parental -5.
`Cc1cc(C(=O)Nc2ccon2)ccc1[N+](=O)[O-]` gave M1 ag parental 21*, CHO-K1 Ca antag 2, M1 ag -2, CHRM1 antagonist -6, CHRM1 PAM 7 and M1 PAM parental 2.
COc1ccc(SC[C@H](Cc2ccccc2)N2CC[C@@H](O)CCC2=O)cc1 was read as M1 ag parental 0, CHO-K1 Ca antag -7, M1 ag -6, CHRM1 antagonist 3, CHRM1 PAM 2 and M1 PAM parental 10.
`CCN(CC)CCNC(=O)c1ccc(NC(=O)c2ccc(S(=O)(=O)N3CCCCCC3)cc2)cc1` gave M1 ag parental 1, CHO-K1 Ca antag -10, M1 ag -8, CHRM1 antagonist 10, CHRM1 PAM -11 and M1 PAM parental 14.
Cc1nc(N)c(C#N)c(-c2ccccc2Cl)c1C was read as M1 ag parental 0, CHO-K1 Ca antag -1, M1 ag 4, CHRM1 antagonist -6, CHRM1 PAM 10 and M1 PAM parental -3.
For CCN(CC)CCC#CC(O)(c1ccccc1)c1ccccc1 the results were M1 ag parental 7, CHO-K1 Ca antag -8, M1 ag -11, CHRM1 antagonist 99*, CHRM1 PAM -27 and M1 PAM parental 23.
Screening CC(C)C(NS(=O)(=O)c1cccc2nsnc12)C(=O)NCc1ccc2c(c1)OCO2 (configuration not stated) returned M1 ag parental 1, CHO-K1 Ca antag 1, M1 ag -1, CHRM1 antagonist -6, CHRM1 PAM 7 and M1 PAM parental 4.
Screening CN(c1ccc(F)cc1)S(=O)(=O)c1ccc(Cl)c(C(=O)Nc2ccncc2)c1 returned M1 ag parental 10, CHO-K1 Ca antag 34*, M1 ag 0, CHRM1 antagonist 34*, CHRM1 PAM -18 and M1 PAM parental -24.
N=c1c(C(=O)NC2CCCC2)cc2c(=O)n3ccccc3nc2n1C1CCCC1 was read as M1 ag parental 0, CHO-K1 Ca antag 7, M1 ag -6, CHRM1 antagonist 17, CHRM1 PAM -9 and M1 PAM parental -2.

Screens (PubChem)
